Measured values as given in PubChem BioAssay (NCI).
This is part of a sample that, as a whole, favours compounds with a hit. Of some 83,000 tested, about 20% had one in any assay.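 The test compound was applied at a single concentration to cells in 96-well plates for 48 hours, and percent growth was recorded.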 Values without a mark were called inactive. Calls of active or inactive are those of the source. The calls were made as follows: active = growth percent below 10; inactive = the rest.

Key:
Test in all cases: NCI-60 one-dose screen, 48 h (100 = growth as untreated, 0 = no growth, -100 = all killed)
Settings in all cases: 10 µM unless noted
[1] = test system: SNB-75 CNS
[2] = test system: SNB-19 CNS
[3] = test system: PC-3 prostate
[4] = test system: UACC-62 melanoma
[5] = test system: LOX IMVI melanoma
[6] = test system: SK-MEL-28 melanoma
[7] = test system: SK-MEL-2 melanoma
[8] = test system: U251 CNS
[9] = test system: SK-MEL-5 melanoma

Nc1ccc2c3c(cccc13)-c1ccccc1-2 gave a growth [1] of 74.2%, a growth [2] of 97.7% and a growth [3] of 73%. The growth [4] was 84.7%, the growth [5] was 91.7% and the growth [6] was 110%. For the same compound, the growth [7] was 105%.

O=C(CCc1nnc(Cn2cncn2)o1)c1nc2ccccc2[nH]1 was tested, and the growth [1] was 99.1%, the growth [2] was 111% and the growth [8] was 103%. The growth [4] was 97.9%, the growth [5] was 94.4% and the growth [6] was 105%.

O=C1CC(=O)N(c2ccccc2)O1 gave a growth [1] of 85%, a growth [2] of 110% and a growth [8] of 104%. For the same compound, the growth [9] was 97.6%, the growth [5] was 89.5% and the growth [6] was 107%.

With CN1C(=O)/C(=C/c2nc(-c3cccc(F)c3)n3ccccc23)c2ccccc21 the growth [2] was 76.8%, the growth [8] was 56.7% and the growth [3] was 81.6%. The growth [4] was 71.3%, the growth [5] was 48.8% and the growth [6] was 89.1%. The growth [7] was 68.2%.

Compound COc1ccc(CCN2CCCN3C2=Nc2ccccc2S3(=O)=O)cc1 has a growth [1] of 16.2%, a growth [8] of 30% and a growth [3] of 38.5%. For the same compound, the growth [9] was 35.9%, the growth [4] was 23.5% and the growth [5] was 27.7%. It also gave a growth [6] of 62.5% and a growth [7] of 51.9%.

Work on Cc1cc(C)n(C(=O)c2nn(-c3ccc(Cl)cc3)cc2O)n1 yielded a growth [1] of 29.8%, a growth [2] of 26.3% and a growth [8] of 19.4%. For the same compound, the growth [9] was 79.3%, the growth [4] was 52.9% and the growth [5] was 41.4%. The growth [6] was 71.7% and the growth [7] was 88.3%.

COc1ccc2nccc(/C=C/c3ccnc4ccc(OC)cc34)c2c1 showed a growth [1] of 102%, a growth [2] of 109% and a growth [8] of 107%. The growth [9] was 116%, the growth [4] was 109% and the growth [5] was 106%. It also gave a growth [6] of 92.8% and a growth [7] of 112%.

C=C(C)[C@@H]1C[C@H](O)Cc2cc(Cl)cc(Cl)c2N1 gave a growth [1] of 87.4%, a growth [2] of 103% and a growth [8] of 94.7%. The growth [9] was 102%, the growth [4] was 95% and the growth [5] was 92.3%. It also gave a growth [6] of 114%.

In the case of COC(=O)CCC1=C(C)/C(=C/c2[nH]c(-c3ccc[nH]3)cc2OC)N=C1C, the growth [1] was -32% (active), the growth [2] was 44.7% and the growth [8] was -1.49% (active). The growth [9] was -92% (active), the growth [4] was -49.6% (active) and the growth [5] was -64.3% (active). The growth [6] was -0.539% (active).

Cc1ccc(C(C)C)cc1NC(=O)Nc1ccc([N+](=O)[O-])cc1 was tested, and the growth [1] was 40.9%, the growth [2] was 20.1% and the growth [8] was 15.4%. For the same compound, the growth [9] was 16.7%, the growth [4] was 11.7% and the growth [5] was 5.39% (active). The growth [6] was 22.4% and the growth [7] was -2.75% (active).

O=C1NCN(c2ccccc2)C12CCN(CCCC(c1ccc(F)cc1)c1ccc(F)cc1)CC2 gave a growth [1] of 72%, a growth [2] of 78.2% and a growth [8] of 55.2%. The growth [9] was 41.4%, the growth [4] was 78.2% and the growth [5] was 61.9%. For the same compound, the growth [6] was 56.8% and the growth [7] was 81%.

Work on Cn1cc(-c2csc(-c3cn(C)c4ncccc34)n2)c2cc(Br)cnc21 yielded a growth [1] of 73.1%, a growth [2] of 98.5% and a growth [3] of 68.5%. For the same compound, the growth [9] was 79.3%, the growth [4] was 82.9% and the growth [5] was 81.9%. For the same compound, the growth [6] was 92.1% and the growth [7] was 111%.

Oc1ccccc1C=Nc1ccccc1N=Cc1ccccc1O.[Cu+2] showed a growth [1] of 47.9%, a growth [2] of 91.7% and a growth [8] of 61.8%. For the same compound, the growth [4] was 43.9%, the growth [5] was 47.6% and the growth [6] was 85.1%.

CCN(CC)c1ccc(CN(CC(=O)c2ccc(Cl)c(Cl)c2)Cc2ccccc2)cc1 was tested, and the growth [1] was 93%, the growth [8] was 103% and the growth [3] was 83%. It also gave a growth [9] of 97.9%, a growth [4] of 90.9% and a growth [5] of 94.3%. The growth [6] was 110% and the growth [7] was 96.9%.

With COc1ccc(OC)c2c1[nH]c(=O)c1c3ccccc3cn21 the growth [1] was -77.2% (active), the growth [2] was -48.4% (active) and the growth [8] was -97% (active). The growth [9] was -98.8% (active), the growth [4] was -100% (active) and the growth [5] was -84.8% (active). For the same compound, the growth [6] was -83.8% (active) and the growth [7] was -56.8% (active).

Clc1ccc(-c2nc(-c3cccs3)no2)c(Cl)c1 showed a growth [1] of 63.5%, a growth [2] of 104% and a growth [8] of 90.1%. It also gave a growth [9] of 83.9%, a growth [4] of 89% and a growth [5] of 103%. The growth [6] was 104% and the growth [7] was 123%.

CSc1nc2c(c(=O)[nH]1)C(c1ccc(Cl)cc1)C1=C(N2)/C(=C/c2ccc(Cl)cc2)CNC1 (stereo not given) gave a growth [1] of 51.9%, a growth [2] of 46.8% and a growth [3] of 42%. For the same compound, the growth [9] was 77.1%, the growth [5] was -61.3% (active) and the growth [7] was 78.4%.

Compound CCOC(=O)C1C(=O)OC2CCCCC21 (stereo not given) has a growth [2] of 97.6%, a growth [8] of 101% and a growth [3] of 107%. It also gave a growth [9] of 114%, a growth [4] of 99.8% and a growth [5] of 105%. The growth [6] was 109% and the growth [7] was 118%.

In the case of COC(=O)CC1=C(C)/C(=C/c2[nH]c(-c3ccc[nH]3)cc2OC)N=C1C, the growth [1] was -38.6% (active), the growth [2] was 32.3% and the growth [8] was 5.15% (active). The growth [9] was -92.8% (active), the growth [5] was -57.6% (active) and the growth [6] was -3.01% (active).

CC(NC(=O)C(C)Oc1ccc(Cl)cc1Cl)C(=O)O (stereo not given) showed a growth [2] of 96.2%, a growth [8] of 105% and a growth [3] of 102%. The growth [9] was 101%, the growth [4] was 91.7% and the growth [6] was 113%. For the same compound, the growth [7] was 97.4%.

In the case of Clc1ccccc1[C@@H]1C[C@@H]2Cc3cc(Br)c4ccccc4c3N1O2, the growth [1] was 4.57% (active), the growth [2] was 38.2% and the growth [8] was 34.4%. The growth [9] was 30.2%, the growth [4] was 24.4% and the growth [5] was 37%. For the same compound, the growth [6] was 47.5%.

In the case of Oc1[nH]c2ccc(Cl)cc2c1/C=c1/ccc2c(c1)N=C(c1ccc(C(F)(F)F)cc1)N=2, the growth [1] was 15.8%, the growth [2] was 77% and the growth [8] was 49.8%. It also gave a growth [9] of 63.4%, a growth [4] of 61.6% and a growth [5] of 34.2%. The growth [7] was 63.3%.

COc1ccc(/C=N\Nc2ccc([N+](=O)[O-])cn2)cc1OC was tested, and the growth [1] was -0.426% (active), the growth [2] was 39.7% and the growth [8] was -18.5% (active). For the same compound, the growth [9] was 85.5%, the growth [5] was 68.7% and the growth [6] was 79.5%.
